89 molecules from PubChem BioAssay AID463173 (ICCB-Longwood Screening Facility, Harvard Medical School, 2010) can be followed below.

Each structure is given as a SMILES string. The whole screen tested about 52,000 compounds, of which about 4,300 (8.3%) were called active. This is one part of a sample in which actives are shown more often than they occur. A number with no mark means an inactive call. Cut-off read from the data, not from the text of the source: active = survival mostly below about 52% (no sharp cut-off); inactive = mostly above about 56%.

This experiment relates to DeltatarO mutant. The experiment in a line: growth inhibition of S. aureus wild type versus tarO mutant, primary screen, teichoic acid synthesis inhibitors, RN4220, OD600 (AID 463173). Conditions: OD600, 18 h, hits give low values, screened at 18.75 µg/mL (by protocol).
`CC(C)(C)c1ccc(C(=O)NCC(=O)OCc2cc(=O)n3nc(C4CC4)sc3n2)cc1`: the survival was 85%.
With `Cc1oc(-c2cccc(Cl)c2)nc1CN1CCC(C(=O)NCc2ccc(F)cc2)CC1`, the survival was 124%.
As to `N#C/C(=C/Nc1cccc2ccccc12)c1nc2ccccc2o1`, the survival is 54%.
Regarding `CCCC12CN3CC(CCC)(CN(C1)C3c1ccc(OCc3ccccc3)cc1)C2=O` (centres undefined), the survival was 112%.
The value for `COc1ccc2[nH]c(=O)c(CN(C3CCCC3)S(=O)(=O)c3cccc4nsnc34)cc2c1` was 96%; that for `ON(Cn1nnc2ccccc21)Cn1nnc2ccccc21` was 102%; that for `COc1cc2ncc(C(=O)c3ccc(C)cc3)c(N3CCCCC3)c2cc1OC` was 2% (active).
Turning to `Cc1onc2c1C(=O)CC(C)(C)C2`, the survival is 73%.
The value for `CCOC(=O)c1c(-c2ccc(C)cc2)csc1NC(=O)c1cc(-c2ccc(OC)cc2)on1` was 49%; that for `COc1ccccc1Oc1nc2c(c(=O)n(C)c(=O)n2C)n1Cc1cccc(Br)c1` was 40% (active); that for `O=C(Cn1ccn(-c2ccc(F)cc2)c(=O)c1=O)Nc1ccc(F)cc1` was 60%.
`CCCCn1cc(S(=O)(=O)c2ccc(C)c(C)c2)c(=O)c2cc(F)c(N3CCN(C)CC3)cc21`: the survival is 101%.
On to `CCOc1ccc(Nc2c(S(=O)(=O)c3ccc(C)cc3)cnc3cc(OC)c(OC)cc23)cc1`, for which the survival was 70%.
The value for `CCc1ccccc1NC(=O)Cn1nc2c3cc(F)ccc3n(Cc3cccc(C)c3)cc-2c1=O` was 84%; that for `CCOC(=O)c1ccc(NC(=O)c2ncn(-c3ccccc3)n2)cc1` was 99%; that for `COc1ccc(Cn2ccc3nc(C)c(C(=O)Nc4ccc(OC(F)(F)F)cc4)cc3c2=O)cc1` was 92%.
The value for `COc1ccc(Br)cc1CNC(=O)CCCn1c(=O)c2cccn2c2ccccc21` was 39% (active); that for `CCc1nc2ccc(C(=O)NCCc3ccccc3OC)cc2nc1CC` was 73%; that for `COc1ccc(N2CC(NC(=O)c3ccco3)CC2=O)cc1OC` (centres undefined) was 89%.
Regarding `O=C(CNC(=O)c1ccc(Cl)cc1)OCc1cc(=O)n2nc(C3CC3)sc2n1`, the survival was 67%.
The value for `CCc1nn(Cc2c(C)cc(C)cc2C)c(=O)c2cc3cc(C)ccc3n12` was 88%; that for `CCC(NC(=O)Nc1ccc(OC)c(OC)c1)c1c(-n2cccc2)sc2c1CCN(C)C2` (centres undefined) was 65%; that for `COc1ccc(OC)c(NS(=O)(=O)c2ccc(Br)s2)c1` was 37% (active).
The value for `COc1ccc(CCNC(=O)CSc2nc3ccccc3nc2Cc2ccc(C)cc2)cc1OC` was 35% (active); that for `COc1ccc(N2CCN(C(=O)c3cc4sccc4n3Cc3ccccc3)CC2)cc1` was 92%; that for `COc1ccc(CNC(=O)c2ccc(NC(=O)N3CCSc4ccccc43)cc2)cc1` was 56%.
Then `Cc1ccc(CNC(=O)C(=O)NCC(c2cccnc2)N2CCN(c3ccc(F)cc3)CC2)cc1` (centres undefined), with 73%; and `COc1cc(NC(=O)Cn2ccn(-c3cc(C)cc(C)c3)c(=O)c2=O)cc(OC)c1`, with 71%; and `CCOc1ccccc1N1CC(c2nc3ccccc3n2CCOc2ccccc2)CC1=O` (centres undefined), with 32% (active).
Take `O=C(Cn1cc(S(=O)(=O)N2CCCC2)c(S(=O)(=O)N2CCCC2)c1)Nc1cccc(F)c1`: the survival was 98%.
Then `Cn1nnnc1SCCCNCc1cc(Cl)ccc1OCc1ccccc1`, with 72%.
For the molecule `COc1ccc(N(CC(=O)NCCc2ccc(C)cc2)S(=O)(=O)c2c(C)nn(C)c2C)cc1`, the survival was 71%.
The value for `CCOc1ccc(NCc2cccn2-c2nnc(N3CCC(C(=O)NC(C)c4ccccc4)CC3)s2)cc1` (centres undefined) was 74%; that for `COC(=O)CSc1nc2ccccc2s1` was 94%.
The value for `COc1ccc(OC(=O)c2cn(-c3cccc(OC)c3)c(=O)c3ccccc23)cc1` was 80%; that for `Cc1ccc(NC(=O)C2CCC(CNS(=O)(=O)c3cccc4nsnc34)CC2)c(C)c1` (centres undefined) was 95%.
The value for `COc1ccc(Br)cc1CNC(=O)CCSCc1ccc(Cl)cc1` was 73%; that for `Cc1ccc2cccc(NC(=O)c3ccc(-c4cccc([N+](=O)[O-])c4)o3)c2n1` was 67%; that for `Cc1cccc(CSc2nc3cc(C(=O)NC4CCCC4)ccc3c(=O)n2Cc2ccccc2)c1` was 69%.
Take `O=C(C1CCC(CNS(=O)(=O)c2cccs2)CC1)N1CCN(c2ccc(Cl)cc2)CC1` (centres undefined): the survival is 60%.
The value for `CCCN(CCC)CCNC(=O)C1CCN(c2nc3ccc(CC)cc3s2)CC1` was 43% (active).
Then `COc1ccc(CNc2nc(-c3ccc(Cl)cc3)cc(C(F)(F)F)n2)cc1`, with 29% (active); and `CC(C)N(C(=O)CSc1nnc(Cc2csc(Nc3ccccc3)n2)o1)C(C)C`, with 69%; and `CCCn1c(SCc2nc(-c3ccc(OC)cc3OC)no2)nnc1-c1ccc(Cl)cc1`, with 53%.
For the molecule `CCOC(=O)c1ccc(N2C(=O)c3n[nH]c(-c4ccco4)c3C2c2cccc(OC)c2)cc1` (centres undefined), the survival was 91%.
The value for `CCOC(=O)c1cnc2ccccc2c1NCCCO` was 104%; that for `Cc1cc(C)c(NC(=O)C(C)n2nc(C)c3sc4ccccc4c3c2=O)c(C)c1` (centres undefined) was 60%.
The value for `CC(=O)Nc1ccccc1-c1nc2ccccc2n(CC(=O)Nc2cccc(C)c2C)c1=O` was 117%.
The value for `COc1ccc(CC(=O)Nc2ccc(-c3nc4ccccc4s3)c(C)c2)cc1` was 69%; that for `Cc1ccc(CNC(=O)c2c(-c3cccc(Br)c3)noc2C)o1` was 87%; that for `CCOC(=O)c1cc(-c2ccc(OC)c(S(=O)(=O)NC3CCCCC3)c2)on1` was 89%.
In the case of `O=C(O)c1ccc(/C=N/n2cnnc2)cc1`, the survival is 111%.
The value for `CCOc1cc(CNCCSc2nnnn2C)cc(Cl)c1OCc1ccc(Cl)cc1` was 2% (active).
The value for `CCc1ccccc1NC(=O)Cn1c(-c2nonc2N)nc2ccccc21` was 86%; that for `Cc1ccccc1NC(=O)Cn1c(=O)n(Cc2ccccc2)c(=O)c2sc3ccccc3c21` was 65%; that for `CCc1ccc(-n2c(SCC(=O)NC(C)CC)nc3n[nH]c(C)c3c2=N)cc1` (centres undefined) was 122%.
`Cc1nc(SCC(=O)Nc2nsc(-c3ccc(C(C)(C)C)cc3)n2)c2c3c(sc2n1)CCCC3`: the survival is 78%.
The value for `COc1ccc(/C=C(/C#N)c2nc(-c3cc4ccccc4oc3=O)cs2)cc1` was 78%.
Turning to `Cc1cc(Br)ccc1NC(=O)c1ccc(NS(=O)(=O)c2c(C)noc2C)cc1`, the survival is 59%.
Take `CCCNS(=O)(=O)c1ccc(CCC(=O)NCC2CCCO2)cc1` (centres undefined): the survival is 89%.
The value for `Cc1nc(N2CCCC2)c2c(C(=O)N3CCN(c4ccccc4)CC3)c(C)oc2n1` was 81%.
The value for `O=C(Nc1cc(-c2nc3cc(Cl)ccc3o2)ccc1Cl)c1ccco1` was 41% (active); that for `CC(C)NC(=O)c1ccc2c(c1)nnn2C` was 78%; that for `Cc1cc(C)cc(NS(=O)(=O)c2ccc3[nH]cc(C(=O)N4CCCCCC4)c(=O)c3c2)c1` was 85%.
Then `O=C(c1ccco1)N1CCN(Cc2cccc(Br)c2)CC1`, with 95%; and `COc1cccc(CNC(=O)c2nn(-c3ccccc3Cl)nc2CO)c1`, with 85%; and `CC(=O)N1CCc2c(sc3nc(SCC(C)C)n(-c4ccc(C)c(Cl)c4)c(=O)c23)C1`, with 45% (active).
`CCOC(=O)N1CCC2(CC1)OC(=O)C(C)=C2C(=O)NCc1ccc(C)cc1`: the survival is 70%.
The value for `COc1cccc(C2C(C(=O)Nc3cccnc3)=C(C)Nc3nc(SCc4ccccc4)nn32)c1` (centres undefined) was 81%; that for `CC(=O)Nc1nonc1-c1nnc(SCc2ccc(F)cc2)n1C` was 44%.
The value for `Cc1cc(N2CCCCC2)nc2ccc(NC(=O)/C=C/c3ccc(OCCC(C)C)cc3)cc12` was 56%.
Then `Cc1ccc2c(c1)nc(SCC(O)c1ccc(Br)cc1)n2C` (centres undefined), with 70%; and `CC(C)(C)OC(=O)N1CCC(c2c(C(=O)N3CCN(c4ncccn4)CC3)cnn2-c2ccc(F)cc2F)CC1`, with 6% (active); and `Cc1ccc(-c2nc3c(cnn3-c3ccccc3)c(=O)n2-c2ccc(Cl)cc2)cc1`, with 44% (active).
In the case of `Cc1cccc(-c2nc(S(=O)(=O)c3ccc(F)cc3)c(N3CCN(c4ccccc4)CC3)o2)c1`, the survival was 110%.
Then `COc1cc(C(=O)Oc2c(Sc3ccc(C)cc3)c(C)nn2-c2ccccc2)cc(OC)c1OC`, with 109%; and `CCC1CN(C(=O)N2CCC(C(=O)N3CCN(c4cc(C)ccc4C)CC3)CC2)c2ccccc2O1` (centres undefined), with 36% (active); and `CC(C)(C)OC(=O)N1CCC(c2c(C(=O)N3CCN(c4ncccn4)CC3)cnn2-c2ccccc2)CC1`, with 94%.
Take `CC(C)(C)OC(=O)N1CCC(c2c(C(=O)NCCN3CCOCC3)cnn2-c2ccc(F)cc2F)CC1`: the survival was -1% (active).
The value for `CCOC(=O)c1cc2c(=O)n3ccccc3nc2n(CC2CCCO2)c1=NC(=O)c1ccc(C)cc1` (centres undefined) was 101%.
The value for `CCOc1ccc(NC(=O)CC2C(=O)N(c3ccccc3)C(=O)N2Cc2ccc3c(c2)OCO3)cc1` (centres undefined) was 79%; that for `Cc1ccc2c(c1)cc(C(=O)Nc1ccc(F)cc1F)n2C` was 106%; that for `COc1ccc2oc(=O)cc(CN3CCN(C(=O)c4ccccc4F)CC3)c2c1` was 36% (active).
The value for `CCn1c2ccccc2c2cc(NC(=O)COc3ccc(C)cc3C)ccc21` was -5% (active); that for `O=C(CCn1c(=O)c2cccn2c2cccnc21)N1CCN(c2ccc(Cl)cc2)CC1` was 53%.
As to `Cc1ccc(CSCCC(=O)NCc2ccc(F)cc2Cl)cc1`, the survival is 118%.
Then `O=C(COc1cccc(Cl)c1)N1CCC(c2nc3ccccc3s2)CC1`, with 44% (active); and `Cc1nnc(SCc2ccc(Cl)cc2)c2cc3occc3n12`, with 28% (active).
The value for `COc1ccc(-c2csc3ncnc(Nc4ccc(OC)cc4OC)c23)cc1` was 64%.
